The record followed here is PubChem BioAssay (Tox21).

SMILES strings stand for the structures. Where “and” joins values, the source holds several entries; their conditions need not be identical. Equal entries are not always repeated. Results filed as inconclusive are left out. Calls of active or inactive are those of the source. Unless noted, the call rests on the fitted dose curve; in most records, active means well fitted curve in the direction sought with a large enough effect in the repeat runs; inconclusive means weak or mixed curves; inactive means no such curve, though single readings can be large; an effect the other way counts as inactive or inconclusive.

The nature of assay [1]: qHTS assay to identify small molecule agonists of the estrogen receptor alpha (ER-alpha) signaling pathway in the presence of an antagonist - cell viability counter screen (AID 1259386).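 Further: cells exposed to compounds for 22 h at 37 °C before the viability read; nearly all actives have a fitted effect of over 30% in size.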 Further: potency means the concentration at half of the fitted maximal effect. In a few lines:
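VM7Luc4E2 cells (endogenous full-length ER-alpha, 4×ERE-luciferase) were held 5 days in phenol red-free medium with 10% charcoal-stripped FBS, plated, then given 10.0nM ICI-182,780 and compounds at 15 concentrations for 22hr at 37C; viability read by CellTiter-Fluor fluorescence.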

Assay [2] addresses Progesterone receptor (Homo sapiens) (UniProt P06401). In words: qHTS assay to identify small molecule agonists of the progesterone receptor (PR) signaling pathway (AID 1346784; calls by dose curve; further: nearly all actives have a fitted effect of over 30% in size). In a few lines: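 PR-UAS-bla HEK 293T cells (beta-lactamase reporter under UAS) in 2% charcoal-stripped FBS, dosed with 23 nL compound after 6 hr, incubated 16hr at 37C. LiveBLAzer B/G FRET substrate added, fluorescence read after 2 hours.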
(In general: qHTS replaces the single test concentration by a dilution series.)

For assay [3] the target is unchanged. Put plainly: qHTS assay to identify small molecule antagonists of the progesterone receptor (PR) signaling pathway (AID 1346795; active means well fitted inhibition curve with a large enough effect in the signal ratio in the repeat runs, not every such curve was filed as active; the % refers to the signal ratio; further: potency means the concentration at half of the fitted maximal effect). The essentials:
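PR-UAS-bla HEK293T cells with beta-lactamase reporter under UAS control, in 2% charcoal-stripped FBS, treated with compounds plus 1 nM promegestone (R5020, final) for 16 hr at 37C. Read-out: FRET beta-lactamase substrate fluorescence after 2 hr at room temperature.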

A short description of assay [4]: qHTS assay to identify small molecule agonists of the progesterone receptor (PR) signaling pathway - cell viability counter screen (AID 1346799; calls by dose curve; further: nearly all actives have a fitted effect of over 45% in size; further: potency means the concentration at half of the fitted maximal effect). In a few lines:
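Counter screen in the PR-UAS-bla HEK293T wells (2% charcoal-stripped FBS, 16 h compound exposure at 37 C) after the bla read. CellTiter-Glo added, 30 min at room temperature, luminescence read as cell viability.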

Assay [5] is described as follows: qHTS assay to identify small molecule antagonists of the TGF-beta/Smad signaling pathway - cell viability counter screen (AID 1346824). Further: nearly all actives have a fitted effect of over 50% in size. Further: potency means the concentration at half of the fitted maximal effect. In a few lines:
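SBE-bla HEK 293T cells, incubated overnight, then compound plus 0.25 ng/mL TGF-beta1 (stock added) for 5 hr at 37 C. Viability was read in the same wells by CellTiter-Glo luminescence after 30 min at room temperature.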

A short description of assay [6]: qHTS assay to identify small molecule agonists of the TGF-beta/Smad signaling pathway - cell viability counter screen (AID 1346829). Further: nearly all actives have a fitted effect of over 45% in size. Further: potency means the concentration at half of the fitted maximal effect. The essentials: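 Cytotoxicity counter screen: CellTiter-Glo luminescence (30 min, room temperature) measured in the SBE-bla HEK 293T reporter wells after 5 hr compound treatment at 37 C and the 2 hr substrate step.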
Assay [7] in a line: qHTS assay to identify small molecule agonists of the TGF-beta/Smad signaling pathway (AID 1346859; active means well fitted activation curve with a large enough effect in the signal ratio in the repeat runs, not every such curve was filed as active; the % refers to the signal ratio; further: series mostly up to about 77 µM). The essentials:
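SBE-bla HEK293T cells plated overnight, then compound exposure for 5 h at 37 C. Beta-lactamase reporter read with LiveBLAzer B/G FRET substrate after 2 h at room temperature, fluorescence at 405 nm excitation, 460/530 nm emission.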

Assay [8] concerns the target Thyrotropin-releasing hormone receptor (Homo sapiens) (UniProt P34981). Put plainly: qHTS assay to identify small molecule antagonists of the thyrotropin-releasing hormone receptor (TRHR) signaling pathway (AID 1346877; active means well fitted inhibition curve with a large enough effect in the repeat runs, not every such curve was filed as active; further: series mostly up to about 51 µM). The essentials:
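TRHR-expressing HEK293 cells were seeded, cultured 18 h at 37 °C, then loaded with calcium dye for 2 h. Compounds were pre-incubated 5 min at room temperature before 1 nM TRH (final) was added, and kinetic fluorescence was recorded for 3 min.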

The target is the same in assay [9]. Put plainly: qHTS assay to identify small molecule agonists of the thyrotropin-releasing hormone receptor (TRHR) signaling pathway (AID 1346891; calls by dose curve; further: series mostly up to about 58 µM). The essentials:
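HEK293 cells expressing TRHR plated 18 h at 37 C/5% CO2, calcium dye-loaded 2 h at 37 C, then compound added (agonist mode); kinetic calcium fluorescence read 3 min at 1 s intervals; 15 concentrations in triplicate.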

Assay [10] can be described thus: qHTS assay to identify small molecule antagonists of the progesterone receptor (PR) signaling pathway - cell viability counter screen (AID 1346798). Further: nearly all actives have a fitted effect of over 50% in size. Further: potency means the concentration at half of the fitted maximal effect. In a few lines: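 PR-UAS-bla HEK293T cells, 3,000/well in 2% charcoal-stripped FBS medium, dosed with compounds plus R5020 agonist and incubated 16 h at 37C. Viability then measured in the same wells by CellTiter-Glo luminescence after 30 min at RT.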
On the % scale 0 is the no-effect control and ±100 the full control effect.

Sequence of Thyrotropin-releasing hormone receptor (Homo sapiens) (P34981 whole entry, looked up): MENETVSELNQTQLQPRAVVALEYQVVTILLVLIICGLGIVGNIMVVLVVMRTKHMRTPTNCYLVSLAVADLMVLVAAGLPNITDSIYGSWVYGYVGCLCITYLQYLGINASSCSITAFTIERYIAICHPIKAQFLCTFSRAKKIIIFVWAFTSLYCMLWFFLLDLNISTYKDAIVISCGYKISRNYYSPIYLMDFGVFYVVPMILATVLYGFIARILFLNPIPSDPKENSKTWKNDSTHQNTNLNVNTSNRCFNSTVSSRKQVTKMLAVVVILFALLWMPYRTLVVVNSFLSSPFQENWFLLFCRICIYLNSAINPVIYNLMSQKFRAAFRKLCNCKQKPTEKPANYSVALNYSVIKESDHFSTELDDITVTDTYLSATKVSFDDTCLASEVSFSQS
Sequence of Progesterone receptor (Homo sapiens) (P06401 whole entry, looked up): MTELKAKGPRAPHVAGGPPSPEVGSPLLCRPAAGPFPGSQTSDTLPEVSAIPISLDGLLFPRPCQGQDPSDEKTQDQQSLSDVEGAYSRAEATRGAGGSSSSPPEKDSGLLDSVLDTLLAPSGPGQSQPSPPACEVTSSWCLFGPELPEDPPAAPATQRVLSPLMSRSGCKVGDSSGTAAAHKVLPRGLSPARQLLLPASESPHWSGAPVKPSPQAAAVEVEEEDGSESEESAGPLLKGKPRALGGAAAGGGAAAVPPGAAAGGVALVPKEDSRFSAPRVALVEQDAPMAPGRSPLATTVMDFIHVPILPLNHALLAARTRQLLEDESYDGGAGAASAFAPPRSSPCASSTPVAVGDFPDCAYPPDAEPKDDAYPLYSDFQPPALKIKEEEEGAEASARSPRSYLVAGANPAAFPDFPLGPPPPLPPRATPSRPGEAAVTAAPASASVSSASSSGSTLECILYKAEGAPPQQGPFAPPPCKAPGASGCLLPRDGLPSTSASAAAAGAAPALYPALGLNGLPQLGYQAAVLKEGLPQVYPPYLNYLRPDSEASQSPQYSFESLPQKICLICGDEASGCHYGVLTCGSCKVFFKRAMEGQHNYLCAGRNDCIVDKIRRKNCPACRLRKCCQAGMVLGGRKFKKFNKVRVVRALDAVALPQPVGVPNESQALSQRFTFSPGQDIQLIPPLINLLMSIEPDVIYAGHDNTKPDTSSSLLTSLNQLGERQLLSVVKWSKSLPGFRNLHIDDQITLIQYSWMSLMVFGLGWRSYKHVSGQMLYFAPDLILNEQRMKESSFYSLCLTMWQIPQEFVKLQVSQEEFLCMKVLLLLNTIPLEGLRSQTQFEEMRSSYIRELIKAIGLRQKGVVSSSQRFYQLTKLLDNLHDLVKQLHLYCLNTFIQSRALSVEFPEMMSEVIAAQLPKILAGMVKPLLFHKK

For `Clc1ccccc1-c1nnc(-c2ccccc2Cl)nn1`, the Potency entry in assay [1], in [2], in [3], in [4], in [5] and in [6] was “inactive” throughout. Besides, the Potency result in [7] and in assay [8] was “inactive” in each case. Besides, the outcome in assay [9] was inactive.
With `CCC[CH2][Sn]([Cl])([Cl])[CH2]CCC`, the Potency was 1.96 µM (active) and 2.17 µM (active) in [1]; 0.196 µM (active) in assay [3]; 1.1 µM (active) and 1.37 µM (active) in assay [10]; 1.1 µM (active) and 1.37 µM (active) in assay [4]; 8.82 µM (active) and 13.8 µM (active) in assay [5]; 7.01 µM (active) and 15.5 µM (active) in assay [6]. Further, in assay [8], the Potency entry was “inactive”. Also, the outcome in assay [9] was inactive.
For the compound `O=C(O)CF`, the Potency result in assay [1], in assay [2], in [3], in [4], in [5] and in assay [6] was “inactive” throughout. For the same compound, the Potency result in assay [7] and in assay [8] was “inactive” each time. Besides, the call in assay [9] was inactive.
On to `N#Cc1nn(-c2c(Cl)cc(C(F)(F)F)cc2Cl)c(N)c1S(=O)C(F)(F)F` (centres undefined), for which, in [1], the Potency is 21.8 µM (active) and 29.8 µM (active). The Potency entry in assay [2], in assay [4], in assay [5], in assay [6], in [7] and in assay [8] was “inactive” throughout. For the same compound, in [9], the compound was classed as inactive.
`CCCCCCCC[N+](C)(CCCCCCCC)CCCCCCCC`: the Potency was 21.6 µM (active) and 6.87 µM (active) and 30.6 µM (active) in [1]; 30.6 µM (active) in assay [10]; 15.5 µM (active) and 49 µM (active) in assay [5]; 49 µM (active) in [6]. The Potency result in assay [2] was “inactive”.
As for `CC[n+]1c(-c2ccccc2)c2cc(N)ccc2c2ccc(N)cc21`, the Potency is 48.3 µM (active) and 26.6 µM (active) in assay [1]; 38.4 µM (active) in assay [3]; 3.76 µM (active) in assay [4]. For the same compound, the Potency result in assay [2], in assay [5], in assay [6], in assay [7] and in [8] was “inactive” each time. For the same compound, in [9], the compound was called inactive.
As for `OC(c1ccc(Cl)cc1)(c1cncnc1)c1ccccc1Cl` (centres undefined), the Potency result in assay [1], in assay [2], in assay [5], in assay [6], in assay [7] and in assay [8] was “inactive” in each case. Further, in assay [3], the Potency is 13.7 µM (active). The compound was classed as inactive in assay [9].
As for `CCN(CC)C(=O)C(C)Oc1cccc2ccccc12` (centres undefined), the Potency result in [2], in [4], in assay [5], in assay [6], in assay [7] and in assay [8] was “inactive” each time. For the same compound, in [9], the compound was called inactive.
Regarding `CC(C)(c1ccc(OCC2CO2)cc1)c1ccc(OCC2CO2)cc1` (centres undefined), the Potency entry in assay [1], in [10], in assay [4], in assay [5], in assay [6] and in assay [7] was “inactive” each time. Further, the Potency entry in assay [8] is “inactive”. Moreover, the result in assay [9] was inactive.
In the case of `O=C(O)c1nn(Cc2ccc(Cl)cc2Cl)c2ccccc12`, the Potency result in [1], in assay [2], in [3], in assay [4], in [5] and in [6] was “inactive” throughout. In addition, the Potency entry in assay [8] was “inactive”. Besides, the result in assay [9] was inactive.
On to `CC(C)(O)C#N`, for which the Potency result in assay [1], in assay [2], in assay [3], in assay [4], in [5] and in [6] was “inactive” each time. Besides, the Potency result in [7] and in assay [8] was “inactive” in each case. Also, the compound was called inactive in [9].
As for `C[C@]12CC[C@H]3[C@@H](CCC4=CC(=O)CC[C@@H]43)[C@@H]1CC[C@@H]2O`, the Potency entry in assay [1], in assay [3], in assay [10], in assay [5], in assay [6] and in assay [7] was “inactive” in each case. The Potency result in assay [8] was “inactive”. Also, the compound was called inactive in assay [9].
Regarding `COc1ccc(C=O)cc1OC`, the Potency entry in assay [1], in [2], in assay [4], in assay [5], in assay [6] and in assay [7] was “inactive” throughout. Further, in [8], the Potency entry is “inactive”. For the same compound, the compound was classed as inactive in assay [9].
As to `CCCCCCCCCC(CC)c1ccc(S(=O)(=O)O)cc1` (centres undefined), the Potency entry in assay [1], in assay [5], in assay [6] and in assay [7] was “inactive” throughout. Moreover, in assay [4], the Potency was 27 µM (active) [middle of 4 runs].
